# Data reported in article PMC7862700, “An all-to-all approach to the identification of sequence-specific readers for epigenetic DNA modifications on cytosine”.
# Columns and labels:
# Test in all cases: DAPPL (digital affinity profiling via proximity ligation, sequencing); 10 mM Tris-HCl pH 7.5, 50 mM NaCl, 1 mM DTT, 4% glycerol, room temperature, 30 min; GST-TFs on glutathione beads, 16-mer random dsDNA library, 0.1% formaldehyde crosslink after washing; high values mean tight binding
# FEV = target: T1, FEV (Homo sapiens, UniProt Q99581 1-238); details: protein: recombinant; tags: N-terminal GST; dsDNA, one strand shown
# T1 sequence: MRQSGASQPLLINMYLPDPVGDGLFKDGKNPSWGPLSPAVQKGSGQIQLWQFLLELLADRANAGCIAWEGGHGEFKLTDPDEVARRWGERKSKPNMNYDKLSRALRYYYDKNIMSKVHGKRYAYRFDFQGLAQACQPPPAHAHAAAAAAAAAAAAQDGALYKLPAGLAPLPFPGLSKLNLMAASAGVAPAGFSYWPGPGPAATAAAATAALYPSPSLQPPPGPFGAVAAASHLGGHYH
# How it was run: (§1)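 Human transcription factors were made in yeast as GST fusions, captured on glutathione beads and barcoded with DNA. With a tag-only sample included, the pool was incubated with 200 nmole of a random double-stranded 16-mer DNA library in Tris/NaCl/DTT/glycerol buffer at room temperature for 30 min, then crosslinked with 0.1% formaldehyde after washing, ligated by proximity, amplified and sequenced. For binding signal, each hexamer's read frequency for a factor is divided by its frequency for the tag-only sample.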
# ETV5 = ETV5 (Homo sapiens, UniProt P41161 1-510); details: protein: recombinant; tags: N-terminal GST; dsDNA, one strand shown
# Sequence of ETV5 (P41161 whole entry): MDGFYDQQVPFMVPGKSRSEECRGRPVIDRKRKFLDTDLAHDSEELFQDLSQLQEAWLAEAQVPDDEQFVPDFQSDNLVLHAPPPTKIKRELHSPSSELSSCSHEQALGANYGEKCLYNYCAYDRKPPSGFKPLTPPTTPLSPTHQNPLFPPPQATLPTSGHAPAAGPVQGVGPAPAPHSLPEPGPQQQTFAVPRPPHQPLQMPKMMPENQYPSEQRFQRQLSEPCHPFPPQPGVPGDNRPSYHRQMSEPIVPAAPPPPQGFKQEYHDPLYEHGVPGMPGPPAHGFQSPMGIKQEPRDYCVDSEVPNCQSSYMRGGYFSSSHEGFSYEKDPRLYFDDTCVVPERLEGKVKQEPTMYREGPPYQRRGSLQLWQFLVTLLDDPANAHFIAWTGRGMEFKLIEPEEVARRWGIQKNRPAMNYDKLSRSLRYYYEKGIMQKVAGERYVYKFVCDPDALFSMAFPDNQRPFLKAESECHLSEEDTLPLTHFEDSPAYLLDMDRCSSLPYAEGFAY
# How it was run: as §1
# HSF1 = HSF1 (Homo sapiens, UniProt Q00613 1-529); details: protein: recombinant; tags: N-terminal GST; chain copies: 3; dsDNA, one strand shown
# Sequence of HSF1 (Q00613 whole entry): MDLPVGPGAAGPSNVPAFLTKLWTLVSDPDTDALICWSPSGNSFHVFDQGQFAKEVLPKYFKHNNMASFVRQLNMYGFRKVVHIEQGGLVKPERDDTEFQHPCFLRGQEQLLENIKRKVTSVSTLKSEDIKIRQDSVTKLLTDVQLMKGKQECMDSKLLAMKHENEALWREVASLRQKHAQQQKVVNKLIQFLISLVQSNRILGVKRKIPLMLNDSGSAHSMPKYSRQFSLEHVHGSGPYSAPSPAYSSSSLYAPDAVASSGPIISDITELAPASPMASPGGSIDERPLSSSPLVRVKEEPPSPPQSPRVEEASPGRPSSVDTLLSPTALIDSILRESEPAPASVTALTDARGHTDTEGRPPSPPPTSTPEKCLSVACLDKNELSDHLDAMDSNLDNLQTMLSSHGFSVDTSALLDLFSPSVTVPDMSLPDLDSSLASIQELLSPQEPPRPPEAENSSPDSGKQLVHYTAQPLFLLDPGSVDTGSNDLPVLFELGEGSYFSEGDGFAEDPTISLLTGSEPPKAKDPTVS
# How it was run: as §1
# SPIC = target: T2, SPIC (Homo sapiens, UniProt Q8N5J4 1-248); details: protein: recombinant; tags: N-terminal GST; dsDNA, one strand shown
# T2 sequence: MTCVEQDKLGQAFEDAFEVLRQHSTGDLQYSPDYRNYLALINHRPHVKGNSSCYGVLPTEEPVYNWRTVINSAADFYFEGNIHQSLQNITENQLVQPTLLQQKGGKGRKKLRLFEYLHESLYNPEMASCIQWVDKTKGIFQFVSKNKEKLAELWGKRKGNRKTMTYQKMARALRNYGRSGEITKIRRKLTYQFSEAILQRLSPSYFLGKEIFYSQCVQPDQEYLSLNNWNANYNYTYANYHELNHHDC
# How it was run: as §1
# ELF4 = ELF4 (Homo sapiens, UniProt Q99607 1-663); details: protein: recombinant; tags: N-terminal GST; dsDNA, one strand shown
# Sequence of ELF4 (Q99607 whole entry): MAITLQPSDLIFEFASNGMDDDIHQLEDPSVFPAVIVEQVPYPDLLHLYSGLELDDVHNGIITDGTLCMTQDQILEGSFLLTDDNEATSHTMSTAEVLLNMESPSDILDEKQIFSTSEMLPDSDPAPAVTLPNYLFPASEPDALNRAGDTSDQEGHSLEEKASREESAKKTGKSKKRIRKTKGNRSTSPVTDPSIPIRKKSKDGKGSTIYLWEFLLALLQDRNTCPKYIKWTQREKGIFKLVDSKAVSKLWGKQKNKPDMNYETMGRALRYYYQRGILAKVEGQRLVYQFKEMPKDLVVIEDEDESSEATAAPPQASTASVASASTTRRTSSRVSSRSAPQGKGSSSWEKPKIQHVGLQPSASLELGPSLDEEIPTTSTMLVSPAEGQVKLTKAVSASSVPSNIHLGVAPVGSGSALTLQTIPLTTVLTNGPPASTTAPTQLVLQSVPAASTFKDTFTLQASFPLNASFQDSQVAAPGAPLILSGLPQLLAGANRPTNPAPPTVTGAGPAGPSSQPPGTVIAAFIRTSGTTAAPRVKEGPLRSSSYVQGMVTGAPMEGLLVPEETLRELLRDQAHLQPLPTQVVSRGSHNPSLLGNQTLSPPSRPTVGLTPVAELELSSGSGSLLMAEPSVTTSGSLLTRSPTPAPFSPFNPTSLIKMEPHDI
# How it was run: as §1
# ELK4 = target: T3, ELK4 (Homo sapiens, UniProt P28324-2 1-405); details: protein: recombinant; tags: N-terminal GST; dsDNA, one strand shown
# T3 sequence: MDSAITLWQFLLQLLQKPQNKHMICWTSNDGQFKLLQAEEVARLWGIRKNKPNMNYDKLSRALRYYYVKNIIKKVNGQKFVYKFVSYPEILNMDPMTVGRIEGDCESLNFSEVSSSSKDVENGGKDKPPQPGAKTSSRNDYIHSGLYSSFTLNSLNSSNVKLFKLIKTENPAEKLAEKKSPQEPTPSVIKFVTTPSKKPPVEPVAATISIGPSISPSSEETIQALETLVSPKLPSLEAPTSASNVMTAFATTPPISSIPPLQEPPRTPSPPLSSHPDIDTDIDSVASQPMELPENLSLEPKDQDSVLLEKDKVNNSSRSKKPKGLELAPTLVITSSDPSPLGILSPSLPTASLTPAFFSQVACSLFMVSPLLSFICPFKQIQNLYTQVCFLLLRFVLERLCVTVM
# How it was run: as §1
# ETV2 = target: T4, ETV2 (Homo sapiens, UniProt O00321 1-342); details: protein: recombinant; tags: N-terminal GST; dsDNA, one strand shown
# T4 sequence: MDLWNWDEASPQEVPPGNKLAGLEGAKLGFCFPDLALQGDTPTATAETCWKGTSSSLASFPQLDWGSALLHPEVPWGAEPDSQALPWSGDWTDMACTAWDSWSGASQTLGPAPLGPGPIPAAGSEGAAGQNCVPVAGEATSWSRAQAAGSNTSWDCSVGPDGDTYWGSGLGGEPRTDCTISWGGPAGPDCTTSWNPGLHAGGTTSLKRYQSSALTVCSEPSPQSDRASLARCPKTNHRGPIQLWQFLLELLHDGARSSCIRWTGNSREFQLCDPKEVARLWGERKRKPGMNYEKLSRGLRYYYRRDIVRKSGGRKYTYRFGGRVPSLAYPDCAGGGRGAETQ
# How it was run: as §1
# ELF3 = target: T5, ELF3 (Homo sapiens, UniProt P78545 1-371); details: protein: recombinant; tags: N-terminal GST; dsDNA, one strand shown
# T5 sequence: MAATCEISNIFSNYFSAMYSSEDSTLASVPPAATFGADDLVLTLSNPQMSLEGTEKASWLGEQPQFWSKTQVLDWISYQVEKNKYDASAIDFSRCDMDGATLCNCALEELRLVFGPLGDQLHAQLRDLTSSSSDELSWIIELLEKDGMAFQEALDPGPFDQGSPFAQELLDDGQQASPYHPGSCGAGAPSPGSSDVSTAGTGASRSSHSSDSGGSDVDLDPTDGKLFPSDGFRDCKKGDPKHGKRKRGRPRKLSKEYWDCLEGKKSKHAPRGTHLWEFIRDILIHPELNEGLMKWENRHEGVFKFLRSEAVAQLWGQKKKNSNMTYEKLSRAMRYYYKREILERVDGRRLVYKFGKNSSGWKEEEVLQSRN
# How it was run: as §1
# CRX = CRX (Homo sapiens, UniProt O43186 1-299); details: protein: recombinant; tags: N-terminal GST; dsDNA, one strand shown
# Sequence of CRX (O43186 whole entry): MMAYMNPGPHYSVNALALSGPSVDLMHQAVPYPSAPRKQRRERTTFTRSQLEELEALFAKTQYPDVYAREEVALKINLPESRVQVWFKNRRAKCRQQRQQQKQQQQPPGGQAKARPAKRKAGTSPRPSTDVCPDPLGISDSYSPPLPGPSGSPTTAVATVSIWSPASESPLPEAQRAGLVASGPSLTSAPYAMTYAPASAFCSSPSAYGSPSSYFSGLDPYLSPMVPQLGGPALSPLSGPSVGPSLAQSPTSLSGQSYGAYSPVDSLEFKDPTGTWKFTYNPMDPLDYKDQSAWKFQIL
# How it was run: as §1
# ETV1 = ETV1 (Homo sapiens, UniProt P50549 1-477); details: protein: recombinant; tags: N-terminal GST; dsDNA, one strand shown
# Sequence of ETV1 (P50549 whole entry): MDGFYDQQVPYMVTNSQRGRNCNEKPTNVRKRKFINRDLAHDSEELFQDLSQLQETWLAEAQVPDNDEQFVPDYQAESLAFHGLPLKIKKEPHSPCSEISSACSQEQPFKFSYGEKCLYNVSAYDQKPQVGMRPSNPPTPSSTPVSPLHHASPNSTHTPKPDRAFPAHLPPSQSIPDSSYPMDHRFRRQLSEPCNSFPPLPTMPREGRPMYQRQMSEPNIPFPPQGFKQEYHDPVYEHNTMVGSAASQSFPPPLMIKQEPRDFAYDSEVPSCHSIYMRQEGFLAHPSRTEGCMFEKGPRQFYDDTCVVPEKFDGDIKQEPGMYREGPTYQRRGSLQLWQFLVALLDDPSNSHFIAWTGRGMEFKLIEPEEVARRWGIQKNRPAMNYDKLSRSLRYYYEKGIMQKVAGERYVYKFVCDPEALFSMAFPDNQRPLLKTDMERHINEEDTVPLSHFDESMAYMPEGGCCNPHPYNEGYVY
# How it was run: as §1
# ERF = target: T6, ERF (Homo sapiens, UniProt P50548 1-548); details: protein: recombinant; tags: N-terminal GST; dsDNA, one strand shown
# T6 sequence: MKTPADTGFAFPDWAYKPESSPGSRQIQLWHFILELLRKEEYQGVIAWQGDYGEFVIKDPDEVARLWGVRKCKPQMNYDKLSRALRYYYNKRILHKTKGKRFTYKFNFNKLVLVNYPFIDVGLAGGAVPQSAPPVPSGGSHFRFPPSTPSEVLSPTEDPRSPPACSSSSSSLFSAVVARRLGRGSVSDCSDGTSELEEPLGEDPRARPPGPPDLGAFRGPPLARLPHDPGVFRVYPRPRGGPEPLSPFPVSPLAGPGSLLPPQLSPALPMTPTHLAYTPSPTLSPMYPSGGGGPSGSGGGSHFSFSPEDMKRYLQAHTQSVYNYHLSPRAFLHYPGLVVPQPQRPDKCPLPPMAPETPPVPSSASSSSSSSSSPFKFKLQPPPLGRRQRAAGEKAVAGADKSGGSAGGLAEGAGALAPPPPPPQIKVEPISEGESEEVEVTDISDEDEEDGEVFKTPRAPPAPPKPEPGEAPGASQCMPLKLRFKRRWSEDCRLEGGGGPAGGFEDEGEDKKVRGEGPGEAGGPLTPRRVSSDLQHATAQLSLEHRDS
# How it was run: as §1
# ETV3L = target: T7, ETV3L (Homo sapiens, UniProt Q6ZN32 1-361); details: protein: recombinant; tags: N-terminal GST; dsDNA, one strand shown
# T7 sequence: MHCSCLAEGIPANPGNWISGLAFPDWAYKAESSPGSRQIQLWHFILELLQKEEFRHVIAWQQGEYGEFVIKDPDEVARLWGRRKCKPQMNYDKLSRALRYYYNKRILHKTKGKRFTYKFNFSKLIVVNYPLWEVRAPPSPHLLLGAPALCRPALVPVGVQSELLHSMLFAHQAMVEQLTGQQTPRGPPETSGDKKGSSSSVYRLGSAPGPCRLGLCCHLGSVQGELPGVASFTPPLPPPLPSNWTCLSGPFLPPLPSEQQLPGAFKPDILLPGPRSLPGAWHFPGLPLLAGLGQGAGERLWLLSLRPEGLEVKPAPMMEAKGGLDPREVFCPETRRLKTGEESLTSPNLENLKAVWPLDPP
# How it was run: as §1
# ETS2 = target: T8, ETS2 (Homo sapiens, UniProt P15036 1-469); details: protein: recombinant; tags: N-terminal GST; dsDNA, one strand shown
# T8 sequence: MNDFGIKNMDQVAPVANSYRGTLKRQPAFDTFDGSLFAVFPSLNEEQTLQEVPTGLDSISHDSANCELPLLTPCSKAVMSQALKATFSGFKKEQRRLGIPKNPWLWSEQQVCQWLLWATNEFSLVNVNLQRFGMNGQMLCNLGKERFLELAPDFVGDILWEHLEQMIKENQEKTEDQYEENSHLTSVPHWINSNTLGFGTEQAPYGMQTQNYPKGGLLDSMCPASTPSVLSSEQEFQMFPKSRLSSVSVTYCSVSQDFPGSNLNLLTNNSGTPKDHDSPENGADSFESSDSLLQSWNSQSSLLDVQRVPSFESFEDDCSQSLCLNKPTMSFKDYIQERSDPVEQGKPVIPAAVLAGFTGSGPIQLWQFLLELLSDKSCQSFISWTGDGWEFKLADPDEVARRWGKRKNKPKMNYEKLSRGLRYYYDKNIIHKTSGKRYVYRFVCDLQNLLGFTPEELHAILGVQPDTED
# How it was run: as §1
# SPDEF = target: T9, SPDEF (Homo sapiens, UniProt O95238 1-335); details: protein: recombinant; tags: N-terminal GST; dsDNA, one strand shown
# T9 sequence: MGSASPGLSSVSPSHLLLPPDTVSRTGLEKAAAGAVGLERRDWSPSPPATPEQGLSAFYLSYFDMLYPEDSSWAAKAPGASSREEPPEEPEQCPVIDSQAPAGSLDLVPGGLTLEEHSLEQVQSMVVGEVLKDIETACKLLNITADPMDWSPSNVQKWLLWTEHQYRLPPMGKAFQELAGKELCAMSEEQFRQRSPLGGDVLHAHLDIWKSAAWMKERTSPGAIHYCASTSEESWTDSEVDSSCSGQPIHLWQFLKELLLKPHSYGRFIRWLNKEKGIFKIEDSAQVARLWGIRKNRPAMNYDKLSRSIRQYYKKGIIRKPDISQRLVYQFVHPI
# How it was run: as §1
# ETV7 = target: T10, ETV7 (Homo sapiens, UniProt Q9Y603 1-341); details: protein: recombinant; tags: N-terminal GST; dsDNA, one strand shown
# T10 sequence: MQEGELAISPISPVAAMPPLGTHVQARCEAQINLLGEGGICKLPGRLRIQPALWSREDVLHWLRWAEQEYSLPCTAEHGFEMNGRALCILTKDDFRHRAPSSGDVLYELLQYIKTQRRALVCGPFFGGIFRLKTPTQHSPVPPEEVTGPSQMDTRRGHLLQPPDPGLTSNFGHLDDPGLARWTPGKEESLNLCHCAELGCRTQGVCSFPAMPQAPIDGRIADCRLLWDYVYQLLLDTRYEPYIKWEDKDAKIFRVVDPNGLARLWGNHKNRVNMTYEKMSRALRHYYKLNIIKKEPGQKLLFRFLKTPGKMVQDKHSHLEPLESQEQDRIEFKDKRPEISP
# How it was run: as §1
# ELF5 = target: T11, ELF5 (Homo sapiens, UniProt Q9UKW6-2 1-255); details: protein: recombinant; tags: N-terminal GST; dsDNA, one strand shown
# T11 sequence: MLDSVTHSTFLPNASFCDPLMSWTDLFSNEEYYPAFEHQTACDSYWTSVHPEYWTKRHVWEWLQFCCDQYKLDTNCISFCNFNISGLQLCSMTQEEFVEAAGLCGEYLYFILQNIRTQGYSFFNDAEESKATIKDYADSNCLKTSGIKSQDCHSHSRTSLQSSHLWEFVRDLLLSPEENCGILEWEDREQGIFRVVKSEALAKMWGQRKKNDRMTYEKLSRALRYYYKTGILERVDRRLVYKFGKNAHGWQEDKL
# How it was run: as §1
# ETV3 = target: T12, ETV3 (Homo sapiens, UniProt P41162-2 1-143); details: protein: recombinant; tags: N-terminal GST; dsDNA, one strand shown
# T12 sequence: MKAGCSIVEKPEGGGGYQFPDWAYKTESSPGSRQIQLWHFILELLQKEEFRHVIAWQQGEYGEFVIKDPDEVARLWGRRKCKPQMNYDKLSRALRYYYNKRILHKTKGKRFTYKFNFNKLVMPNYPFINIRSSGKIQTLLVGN
# How it was run: as §1
# ETV6 = ETV6 (Homo sapiens, UniProt P41212 1-452); details: protein: recombinant; tags: N-terminal GST; dsDNA, one strand shown
# Sequence of ETV6 (P41212 whole entry): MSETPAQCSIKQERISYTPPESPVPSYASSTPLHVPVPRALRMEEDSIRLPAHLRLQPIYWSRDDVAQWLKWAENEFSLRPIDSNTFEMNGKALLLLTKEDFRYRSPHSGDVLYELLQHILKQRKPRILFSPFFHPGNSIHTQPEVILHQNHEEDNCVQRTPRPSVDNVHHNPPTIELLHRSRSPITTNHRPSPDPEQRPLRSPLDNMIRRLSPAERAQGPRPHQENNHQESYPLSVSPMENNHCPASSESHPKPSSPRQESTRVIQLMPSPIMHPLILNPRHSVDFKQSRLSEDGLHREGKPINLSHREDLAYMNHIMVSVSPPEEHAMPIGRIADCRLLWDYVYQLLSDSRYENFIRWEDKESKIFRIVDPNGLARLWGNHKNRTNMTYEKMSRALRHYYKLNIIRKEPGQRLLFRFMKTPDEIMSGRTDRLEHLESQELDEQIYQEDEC
# How it was run: as §1
sequence,measurement,setting,value
GATGTA,binding signal,FEV,"1.4 fold enrichment (6-mer frequency, TF over GST control)"
same,binding signal,ETV5,"1.37 fold enrichment (6-mer frequency, TF over GST control)"
same,binding signal,HSF1,"1.01 fold enrichment (6-mer frequency, TF over GST control)"
same,binding signal,SPIC,"1.12 fold enrichment (6-mer frequency, TF over GST control)"
same,binding signal,ELF4,"1.33 fold enrichment (6-mer frequency, TF over GST control)"
same,binding signal,ELK4,"1.28 fold enrichment (6-mer frequency, TF over GST control)"
same,binding signal,ETV2,"1.18 fold enrichment (6-mer frequency, TF over GST control)"
same,binding signal,ELF3,"1.53 fold enrichment (6-mer frequency, TF over GST control)"
same,binding signal,CRX,"1.06 fold enrichment (6-mer frequency, TF over GST control)"
same,binding signal,ETV1,"1.33 fold enrichment (6-mer frequency, TF over GST control)"
same,binding signal,ERF,"1.18 fold enrichment (6-mer frequency, TF over GST control)"
same,binding signal,ETV3L,"1.39 fold enrichment (6-mer frequency, TF over GST control)"
same,binding signal,ETS2,"1.49 fold enrichment (6-mer frequency, TF over GST control)"
same,binding signal,SPDEF,"2 fold enrichment (6-mer frequency, TF over GST control)"
same,binding signal,ETV7,"1.43 fold enrichment (6-mer frequency, TF over GST control)"
same,binding signal,ELF5,"1.38 fold enrichment (6-mer frequency, TF over GST control)"
same,binding signal,ETV3,"1.39 fold enrichment (6-mer frequency, TF over GST control)"
same,binding signal,ETV6,"1.35 fold enrichment (6-mer frequency, TF over GST control)"
